Results taken from PubChem BioAssay (NCATS).
Values joined by “and” are separate entries in the source; they are usually repeats but may differ in a detail not shown here. Equal entries are not always repeated. Inconclusive results are not listed. Entries that show only a call come without a potency. A number with no mark means an inactive call. Active and inactive are the calls of the source. Calls follow the shape of the dose curve; as a rule, active = well fitted curve in the direction sought with a large enough effect; inconclusive = small, poorly fitted or top-dose-only effect, or another doubt; inactive = no such curve, though single readings can be large; an effect the other way counts as inactive or inconclusive.

Assay: Primary qHTS for inhibitors of nuclear receptor binding SET domain protein 2 (NSD2) in an isogenic RCH-ACV NSD2 p.E1099K mutant (9B) (AID 1645876)
Settings: RCH-ACV NSD2 E1099K (9B) viability, CellTiter-Glo, 72 h; series mostly up to 44.9 µM
Also: nearly all actives have a fitted effect of over 70% in size.
Potency is read from the fitted curve at half-maximal effect.

**Q.** With CCn1cc(C(=O)O)c(=O)c2cnc(N3CCNCC3)nc21 as the compound, how does the Potency read?
**A.** The Potency was “inactive”.

**Q.** Which Potency does the source give for CC1(C)CO[C@@H](CC(=O)O)CN1 here?
**A.** Its Potency is “inactive”.

**Q.** For O=C1O[C@H]([C@@H](O)CO)C(O)=C1O, which Potency is on record?
**A.** Its Potency is “inactive”.

**Q.** For NS(=O)(=O)c1cc2c(cc1C(F)(F)F)NC(Cc1ccccc1)NS2(=O)=O (stereo not drawn), which Potency is on record?
**A.** Its Potency is “inactive”.

**Q.** For C[C@H]1O[C@H](O[C@H]2[C@H](O)[C@@H](O)[C@@H](O[C@H]3[C@H](O)[C@@H](O)[C@H](O)O[C@@H]3CO)O[C@@H]2CO)[C@H](O)[C@@H](O)[C@@H]1N[C@H]1C=C(CO)[C@@H](O)[C@H](O)[C@H]1O, which Potency is on record?
**A.** Its Potency is “inactive”.

**Q.** With CC[C@@]1(c2ccccc2)NC(=O)N(C)C1=O as the compound, how does the Potency read?
**A.** The Potency was “inactive”.

**Q.** Which Potency does the source give for CCCCN1CCCC[C@H]1C(=O)Nc1c(C)cccc1C here?
**A.** The Potency was “inactive”.

**Q.** With CO/N=C(\C(=O)N[C@@H]1C(=O)N2C(C(=O)O)=C(CSc3nc(=O)c(O)nn3C)CS[C@H]12)c1csc(N)n1 as the compound, how does the Potency read?
**A.** Its Potency is “inactive”.

**Q.** Which Potency does the source give for Oc1cccc(O)c1 here?
**A.** Its Potency is “inactive”.

**Q.** With NC(=O)NNc1ccccc1 as the compound, how does the Potency read?
**A.** The Potency was “inactive”.

**Q.** For CC[C@H]1CN2CCc3cc(OC)c(OC)cc3[C@@H]2C[C@@H]1C[C@H]1NCCc2cc(OC)c(OC)cc21, which Potency is on record?
**A.** The Potency was 84.1 nM (active) and 132 nM (active).

**Q.** Which Potency does the source give for O=C(O)CC(O)C(=O)O (stereo not drawn) here?
**A.** The Potency was “inactive”.

**Q.** With O=C(O)[C@H](O)c1ccccc1 as the compound, how does the Potency read?
**A.** The Potency was “inactive”.

**Q.** With CCC(=O)c1ccc(O)cc1 as the compound, how does the Potency read?
**A.** Its Potency is “inactive”.

**Q.** For CCCCCCCCCCCCCCCC(=O)NCCO, which Potency is on record?
**A.** Its Potency is “inactive”.

**Q.** With c1ccc(CN(CC2=NCCN2)c2ccccc2)cc1 as the compound, how does the Potency read?
**A.** Its Potency is “inactive”.

**Q.** Which Potency does the source give for O=C(O)[C@@H]1CSCN1 here?
**A.** The Potency was “inactive”.

**Q.** Which Potency does the source give for NC(=O)c1ncn([C@@H]2O[C@H](CO)[C@@H](O)[C@H]2O)c1N here?
**A.** The Potency was “inactive”.

**Q.** With COc1cc(C(=O)N2CCOCC2)cc(OC)c1OC as the compound, how does the Potency read?
**A.** Its Potency is “inactive”.

**Q.** For CSc1ccc2c(c1)C(N1CCN(C)CC1)Cc1ccccc1S2 (stereo not drawn), which Potency is on record?
**A.** The Potency was 23.7 µM (active).

**Q.** With O=c1cc[nH]c(=O)[nH]1 as the compound, how does the Potency read?
**A.** The Potency was “inactive”.

**Q.** For CC/C=C(\C(=O)N[C@@H]1C(=O)N2C(C(=O)OCOC(=O)C(C)(C)C)=C(COC(N)=O)CS[C@H]12)c1csc(N)n1, which Potency is on record?
**A.** The Potency was “inactive”.

**Q.** For CCOc1nc2cccc(C(=O)O)c2n1Cc1ccc(-c2ccccc2-c2nn[nH]n2)cc1, which Potency is on record?
**A.** The Potency was “inactive”.

**Q.** Which Potency does the source give for OCC(O)CN1CCN(c2ccccc2)CC1 (stereo not drawn) here?
**A.** Its Potency is “inactive”.

**Q.** Which Potency does the source give for CN1[C@@H]2CC[C@H]1CC(OC(=O)C(O)c1ccccc1)C2 (stereo partly drawn) here?
**A.** Its Potency is “inactive”.

**Q.** For CN(C)CCCO[C@@H]1[C@H]2OC(C)(C)O[C@H]2O[C@@H]1C(O)CO (stereo partly drawn), which Potency is on record?
**A.** The Potency was “inactive”.

**Q.** Which Potency does the source give for CC(C)(C)C(=O)NCCCC(=O)O here?
**A.** The Potency was “inactive”.

**Q.** For CC(O)CN(CCN(CC(C)O)CC(C)O)CC(C)O (stereo not drawn), which Potency is on record?
**A.** The Potency was “inactive”.

**Q.** With O=C(O)c1ccccn1 as the compound, how does the Potency read?
**A.** The Potency was “inactive”.

**Q.** For C[C@](N)(Cc1ccc(O)cc1)C(=O)O, which activity change, negative = viability loss is on record?
**A.** The activity change, negative = viability loss was -3.71% [at 4.96 µM].

**Q.** For CC(=O)CCC(=O)O, which Potency is on record?
**A.** The Potency was “inactive”.

**Q.** For CC12CCC(CC1)C(C)(C)O2, which Potency is on record?
**A.** Its Potency is “inactive”.

**Q.** Which Potency does the source give for CC(O)COc1ccccc1 (stereo not drawn) here?
**A.** The Potency was “inactive”.

**Q.** With COc1cc2[nH]c(=O)[nH]c(=O)c2cc1OC as the compound, how does the Potency read?
**A.** Its Potency is “inactive”.

Assay: Primary qHTS for inhibitors of nuclear receptor binding SET domain protein 2 (NSD2) in an RCH-ACV wild type WT cells (2C) (AID 1645877)
Settings: RCH-ACV (leukaemia line) NSD2 WT (2C) viability, CellTiter-Glo, 72 h; series mostly up to 44.9 µM

**Q.** With CCn1cc(C(=O)O)c(=O)c2cnc(N3CCNCC3)nc21 as the compound, how does the Potency read?
**A.** The Potency was “inactive”.

**Q.** For CC1(C)CO[C@@H](CC(=O)O)CN1, which Potency is on record?
**A.** The Potency was “inactive”.

**Q.** Which Potency does the source give for O=C1O[C@H]([C@@H](O)CO)C(O)=C1O here?
**A.** Its Potency is “inactive”.

**Q.** For NS(=O)(=O)c1cc2c(cc1C(F)(F)F)NC(Cc1ccccc1)NS2(=O)=O (stereo not drawn), which Potency is on record?
**A.** Its Potency is “inactive”.

**Q.** With C[C@H]1O[C@H](O[C@H]2[C@H](O)[C@@H](O)[C@@H](O[C@H]3[C@H](O)[C@@H](O)[C@H](O)O[C@@H]3CO)O[C@@H]2CO)[C@H](O)[C@@H](O)[C@@H]1N[C@H]1C=C(CO)[C@@H](O)[C@H](O)[C@H]1O as the compound, how does the Potency read?
**A.** The Potency was “inactive”.

**Q.** With CC[C@@]1(c2ccccc2)NC(=O)N(C)C1=O as the compound, how does the Potency read?
**A.** Its Potency is “inactive”.

**Q.** Which Potency does the source give for CCCCN1CCCC[C@H]1C(=O)Nc1c(C)cccc1C here?
**A.** The Potency was “inactive”.

**Q.** Which Potency does the source give for CO/N=C(\C(=O)N[C@@H]1C(=O)N2C(C(=O)O)=C(CSc3nc(=O)c(O)nn3C)CS[C@H]12)c1csc(N)n1 here?
**A.** Its Potency is “inactive”.

**Q.** For Oc1cccc(O)c1, which Potency is on record?
**A.** The Potency was “inactive”.

**Q.** Which Potency does the source give for NC(=O)NNc1ccccc1 here?
**A.** Its Potency is “inactive”.

**Q.** With CC[C@H]1CN2CCc3cc(OC)c(OC)cc3[C@@H]2C[C@@H]1C[C@H]1NCCc2cc(OC)c(OC)cc21 as the compound, how does the Potency read?
**A.** The Potency was 59.6 nM (active) and 118 nM (active).

**Q.** With O=C(O)CC(O)C(=O)O (stereo not drawn) as the compound, how does the Potency read?
**A.** The Potency was “inactive”.

**Q.** For O=C(O)[C@H](O)c1ccccc1, which Potency is on record?
**A.** Its Potency is “inactive”.

**Q.** With CCC(=O)c1ccc(O)cc1 as the compound, how does the Potency read?
**A.** The Potency was “inactive”.

**Q.** For CCCCCCCCCCCCCCCC(=O)NCCO, which Potency is on record?
**A.** Its Potency is “inactive”.

**Q.** For c1ccc(CN(CC2=NCCN2)c2ccccc2)cc1, which Potency is on record?
**A.** The Potency was “inactive”.

**Q.** Which Potency does the source give for O=C(O)[C@@H]1CSCN1 here?
**A.** Its Potency is “inactive”.

**Q.** With NC(=O)c1ncn([C@@H]2O[C@H](CO)[C@@H](O)[C@H]2O)c1N as the compound, how does the Potency read?
**A.** The Potency was “inactive”.

**Q.** With COc1cc(C(=O)N2CCOCC2)cc(OC)c1OC as the compound, how does the Potency read?
**A.** The Potency was “inactive”.

**Q.** With CSc1ccc2c(c1)C(N1CCN(C)CC1)Cc1ccccc1S2 (stereo not drawn) as the compound, how does the Potency read?
**A.** The Potency was 15 µM (active).

**Q.** Which Potency does the source give for O=c1cc[nH]c(=O)[nH]1 here?
**A.** The Potency was “inactive”.

**Q.** For CC/C=C(\C(=O)N[C@@H]1C(=O)N2C(C(=O)OCOC(=O)C(C)(C)C)=C(COC(N)=O)CS[C@H]12)c1csc(N)n1, which Potency is on record?
**A.** Its Potency is “inactive”.

**Q.** Which Potency does the source give for CCOc1nc2cccc(C(=O)O)c2n1Cc1ccc(-c2ccccc2-c2nn[nH]n2)cc1 here?
**A.** Its Potency is “inactive”.

**Q.** For OCC(O)CN1CCN(c2ccccc2)CC1 (stereo not drawn), which Potency is on record?
**A.** The Potency was “inactive”.

**Q.** Which Potency does the source give for CN1[C@@H]2CC[C@H]1CC(OC(=O)C(O)c1ccccc1)C2 (stereo partly drawn) here?
**A.** The Potency was “inactive”.

**Q.** For CN(C)CCCO[C@@H]1[C@H]2OC(C)(C)O[C@H]2O[C@@H]1C(O)CO (stereo partly drawn), which Potency is on record?
**A.** The Potency was “inactive”.

**Q.** Which Potency does the source give for CC(C)(C)C(=O)NCCCC(=O)O here?
**A.** Its Potency is “inactive”.

**Q.** Which Potency does the source give for CC(O)CN(CCN(CC(C)O)CC(C)O)CC(C)O (stereo not drawn) here?
**A.** The Potency was “inactive”.

**Q.** With O=C(O)c1ccccn1 as the compound, how does the Potency read?
**A.** The Potency was “inactive”.

**Q.** Which outcome does the source give for C[C@](N)(Cc1ccc(O)cc1)C(=O)O here?
**A.** Its outcome is “inactive [at 4.96 µM]”.

**Q.** For CC(=O)CCC(=O)O, which Potency is on record?
**A.** The Potency was “inactive”.

**Q.** For CC12CCC(CC1)C(C)(C)O2, which Potency is on record?
**A.** Its Potency is “inactive”.

**Q.** With CC(O)COc1ccccc1 (stereo not drawn) as the compound, how does the Potency read?
**A.** Its Potency is “inactive”.

**Q.** For COc1cc2[nH]c(=O)[nH]c(=O)c2cc1OC, which Potency is on record?
**A.** Its Potency is “inactive”.
